High-throughput results: PubChem, Sanford-Burnham Center for Chemical Genomics
The list is not random: actives were taken first. Their share in the collection is about 31%.
PLAP act: human PLAP activation | AID 696 | 1.2% of 96,000 active | P05187 | activation fold at 20 µM | purified PLAP enzyme, luminescent substrate read-out; active compounds read high; in the data active means activation fold above about 2
CYP2C19 inhib: blocks human cytochrome P450 2C19. CYP2C19 Supersomes, luciferin-H EGE luminescence, 30 min. inhibition, % at 5 µM. 21% of 96,000 active. AID 778;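 active means CYP2C19 inhibition above a set limit at 5 µM in the primary screen, cut at about 50% in these data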
CYP2C19 activ: cytochrome P450 2C19 (human) activation | P33261 | recombinant CYP2C19, luciferin-H EGE luminescence; active compounds read high; 0 = fully inhibited enzyme, 1 = untreated enzyme | activation factor at 5 µM | 96,000 tested, under 10 active;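 active means activation factor of at least 2 at 5 µM in the primary screen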
CYP2C9 inhib: inhibitors of human CYP2C9; CYP2C9 Supersomes, luciferin-H conversion, luminescence; P11712; 20% of 96,000 active; inhibition, % at 5 µM;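 active means blocking of liver enzyme CYP2C9 beyond about 50% at 5 µM, limit read from the data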
Target sequence (P11712 whole entry, looked up): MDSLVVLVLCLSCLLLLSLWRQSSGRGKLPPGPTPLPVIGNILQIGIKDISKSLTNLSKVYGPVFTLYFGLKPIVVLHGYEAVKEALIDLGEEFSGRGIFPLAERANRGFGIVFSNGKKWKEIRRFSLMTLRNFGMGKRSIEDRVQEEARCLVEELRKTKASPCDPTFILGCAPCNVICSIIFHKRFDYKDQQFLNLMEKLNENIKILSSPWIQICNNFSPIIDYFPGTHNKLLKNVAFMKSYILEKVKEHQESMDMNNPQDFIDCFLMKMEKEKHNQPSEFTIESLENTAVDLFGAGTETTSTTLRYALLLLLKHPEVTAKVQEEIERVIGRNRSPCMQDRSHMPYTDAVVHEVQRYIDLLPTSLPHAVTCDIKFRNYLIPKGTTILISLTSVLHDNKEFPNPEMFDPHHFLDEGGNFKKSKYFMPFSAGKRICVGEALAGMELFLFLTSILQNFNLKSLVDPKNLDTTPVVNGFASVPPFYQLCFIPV
CYP2C9 act: increases human cytochrome P450 2C9 activity. P11712. recombinant CYP2C9, luciferin-H conversion, luminescence; active compounds read high; factor 1 = untreated enzyme, 0 = blocked. activation factor at 5 µM. 1.4% of 96,000 active. AID 1024;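 active means activation factor of 2 or more for CYP2C9 at a 5 µM dose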
Each line names hits and unclear results; the compound was inactive in the other large screens.

COc1ccc(OC)c(S(=O)(=O)N2CCN(C)CC2)c1	none
Cc1nc(COC(=O)c2ccc(S(=O)(=O)N3CCCC3)cc2)cs1	CYP2C9 inhib 90
CS(=O)(=O)N(CC(=O)N1CCCC1)c1ccc2c(c1)OCCO2	none
COC(=O)CSc1nnc(-c2cccnc2)n1-c1cc(OC)cc(OC)c1	none
CCOC(=O)C1(C(F)(F)F)N=C(C(F)(F)F)Nc2ccccc21 (stereo not given)	CYP2C19 inhib 53.6, CYP2C9 inhib 65.6
CC12CC(c3ccccc3O1)C(C(=O)NCc1ccccc1)C(=O)N2 (stereo not given)	CYP2C19 inhib 60
Cc1c(C(=O)OCCOC(C)C)[nH]c2c1C(=O)CC(C)(C)C2	CYP2C19 inhib 58.2, CYP2C9 inhib 70.3
CCC(C)NCc1ccc(C(=O)OC)o1 (stereo not given)	none
CC(C)OC(=O)CSc1nc(N)c(C#N)c(-c2cccs2)c1C#N	none
Cc1ccc(CN2C(=O)CCC2C(=O)NCCCN2CCCC(C)C2)cc1 (stereo not given)	none
O=C(CSc1nc2ccccc2n1-c1ccccc1)NCC1CCCO1 (stereo not given)	CYP2C19 inhib 96, CYP2C9 inhib 72
Cc1c(C(=O)NCc2ccc3c(c2)OCO3)oc2ccc(Br)cc12	CYP2C9 inhib 97
Cc1cc(C)nc(SCC(=O)Nc2ccc(Br)cn2)n1	CYP2C19 inhib 81.2
Cc1cccc(NC(=S)NC2CC3CCCC(C2)N3Cc2cccs2)c1C (stereo not given)	none
Cc1ccc(Nc2nc(C(=O)N3CCC(C(=O)N4CCN(C)CC4)CC3)cs2)cc1	CYP2C19 inhib 77
NS(=O)(=O)c1ccc(NC(=O)COC(=O)CSc2n[nH]c(-c3ccccc3)n2)cc1	none
C/C=C/C=[N+](\[O-])C(C)/C(=N/O)c1ccc(F)cc1 (stereo not given)	none
COc1ccccc1-c1ccc(Nc2cccc(C(C)=O)c2)nn1	CYP2C19 inhib 80
Oc1ccc(-c2onc(C(F)(F)F)c2-c2cscn2)c(O)c1	CYP2C19 inhib 76, CYP2C9 act 2.3
CCOC(=O)c1ccc(NC(=O)Nc2ccc(OC)c(OC)c2)cc1	none
O=C(NCc1cccs1)C1CCCN(S(=O)(=O)c2cccc3cccnc23)C1 (stereo not given)	CYP2C9 act 4.2
Cc1ccc(SC(C)C(=O)Nc2c(C)n(C)n(-c3ccccc3)c2=O)cc1 (stereo not given)	none
COc1ccc(NC(=O)CSc2c(C)nn(-c3nnc(C)c(=O)[nH]3)c2C)cc1	none
COc1cc(C(=O)N(Cc2ccc(F)cc2)C2CCS(=O)(=O)C2)cc(OC)c1OC (stereo not given)	none
CCOC(=O)C(C)n1cnc2c(nnn2Cc2ccc(C)cc2)c1=O (stereo not given)	CYP2C19 inhib 53.0, CYP2C9 act 2.9
Cc1nnc2sc(-c3ccc(-c4ccc(Cl)c(C(F)(F)F)c4)o3)nn12	none
Cc1cc(NC(=O)CN2CC(C)OC(C)C2)n(-c2nc3ccccc3s2)n1 (stereo not given)	CYP2C19 inhib 56.8, CYP2C9 inhib 55.9
CCN(CC)CCc1c(C)[nH]c(C(=O)OCc2ccccc2)c1C	none
COC(=O)c1ccccc1NC(=O)c1cc2n(n1)C(C(F)F)CC(C(F)F)N2 (stereo not given)	none
O=C(O)c1cc2ccc3ccccc3c2[nH]1	none
Cn1c(=O)cc(OCC(=O)NC2CCCCC2)c2ccccc21	CYP2C19 inhib 62
N#Cc1nc(COc2ccccc2F)oc1NCCc1ccccc1	CYP2C19 inhib 88, CYP2C9 inhib 88
COc1cc(C(=O)NCC(c2cccnc2)N2CCN(c3ccccc3)CC2)cc(OC)c1OC (stereo not given)	none
CCC(c1nnnn1C(C)(C)CC)N(CCCO)Cc1cc2cc(C)cc(C)c2[nH]c1=O (stereo not given)	CYP2C19 inhib 62.6, CYP2C9 inhib 76.1
O=C1c2ccccc2C(=O)N1Cc1nc(-c2ccncc2)no1	CYP2C19 inhib 92.2, CYP2C9 inhib 84.1
CCOC(=O)c1c(NC(=S)NC(=O)c2ccc(Cn3cc(Cl)cn3)o2)sc2c1CCCCC2	none
O=C(Oc1cccc2c(O)cccc12)c1ccccc1	CYP2C19 inhib 84, CYP2C9 inhib 73
Cc1nc(NC(=O)CSc2nc3cccnc3n2Cc2ccccc2)sc1C	CYP2C19 inhib 63, CYP2C9 inhib 59
COc1ccc2c(C)nc(Nc3nc(C)cc(C)n3)nc2c1	none
COc1ccccc1S(=O)(=O)Cc1ccc(C(=O)NCc2ccc3c(c2)OCO3)o1	CYP2C19 inhib 61, CYP2C9 inhib 75
